# Assay results from PubChem BioAssay (Tox21).
# Inconclusive results are not listed. The source holds several records for some structures; these can differ, active in one and inactive in another. Calls of active or inactive are those of the source. Calls follow the shape of the full dose curve.
# Molecular target: Thyrotropin receptor (Homo sapiens) (UniProt P16473)
# Experiment: qHTS assay to identify small molecule agonists of the thyroid stimulating hormone receptor (TSHR) signaling pathway (AID 1224843); also: nearly all actives have a fitted effect of over 45% in size
# Conditions: TSHR-HEK293 cells, cAMP HTRF, agonist mode, 30 min; series mostly up to 92.4 µM; activation: at the top concentration
# Source text: National Center for Advancing Translational Sciences [NCATS]
# NIH Chemical Genomics Center [NCGC]
# U.S. Environmental Protection Agency [EPA]
# National Institutes of Environmental Health Sciences [NIEHS]
# National Toxicology Program [NTP]
# U.S. Food and Drug Administration [FDA]
# TSHR is the receptor for thyrotropin (thyroid stimulating hormone or TSH), a member of the glycoprotein hormone family. TSH is released by the anterior pituitary gland and is the main regulator of thyroid gland growth and development. Upon binding circulating thyrotropin, a G-protein signal cascade activates adenylyl cyclase and […] cAMP concentration is increased. cAMP is a key second messenger involved extensively in cellular signal transduction pathways associated with the majority of G-protein coupled receptors (GPCRs). The activation of these GPCRs by neurotransmitters, lipids, nucleotides, peptides and hormones results in the activation or the inhibition of plasma membrane-bound adenylate cyclase through heterotrimeric G-proteins. A cell-based TSHR assay was used to screen the Tox21 10K library for compounds that can modulate TSHR in agonist mode.
# Tox21 Assay Protocol Summary:
# TSHR-Hek293 cells were dispensed at 800 cells/4uL/well in 1536-well white plates using a Multidrop dispenser. […] The plates were incubated at room temperature for 30 min. 2.5 ul/well of cAMP-d2 and 2.5ul/well of anti-cAMP-cryptate was added respectively into the assay plates using a Flying Reagent Dispenser. After 1 hr incubation at room temperature, the fluorescence intensity in the plates was measured using an Envision plate reader. Each test compound was measured at 15 concentrations and in triplicates.
# % is scaled to controls: 0 for no effect and ±100 for the full control effect; potency is read from the fitted curve at half-maximal effect.
# Thyrotropin receptor (Homo sapiens), sequence (P16473 whole entry, looked up): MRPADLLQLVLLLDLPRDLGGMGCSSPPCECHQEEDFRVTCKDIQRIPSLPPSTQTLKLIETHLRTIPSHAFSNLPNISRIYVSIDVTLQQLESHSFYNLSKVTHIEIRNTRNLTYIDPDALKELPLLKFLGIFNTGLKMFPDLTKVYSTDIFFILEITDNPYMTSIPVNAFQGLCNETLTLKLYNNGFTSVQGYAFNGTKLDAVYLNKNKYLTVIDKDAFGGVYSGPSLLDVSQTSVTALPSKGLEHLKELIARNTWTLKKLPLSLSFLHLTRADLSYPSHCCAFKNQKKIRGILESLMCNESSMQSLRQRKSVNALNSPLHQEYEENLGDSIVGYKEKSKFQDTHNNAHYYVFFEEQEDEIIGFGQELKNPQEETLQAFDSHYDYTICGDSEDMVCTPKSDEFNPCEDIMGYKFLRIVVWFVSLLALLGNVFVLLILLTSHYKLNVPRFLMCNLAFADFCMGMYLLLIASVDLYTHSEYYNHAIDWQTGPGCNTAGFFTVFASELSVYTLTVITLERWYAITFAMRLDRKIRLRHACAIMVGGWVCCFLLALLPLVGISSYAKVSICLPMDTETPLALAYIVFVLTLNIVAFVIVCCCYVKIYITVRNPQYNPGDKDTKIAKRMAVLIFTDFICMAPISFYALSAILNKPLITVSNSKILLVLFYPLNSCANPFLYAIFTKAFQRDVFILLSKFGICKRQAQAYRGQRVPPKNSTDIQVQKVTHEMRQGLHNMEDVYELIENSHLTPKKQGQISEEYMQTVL
Compound,activation,Potency
C[C@H]1[C@@H]2Cc3ccc(O)cc3[C@@]1(C)CCN2C,11.3% [at 240 µM] (inactive),–
CCCCCBr,-5.85% (inactive),–
CCOC(=O)C1OC1(C)c1ccccc1 (stereo not given),–,inactive
CCc1cnc(C2=NC(C)(C(C)C)C(=O)N2)c(C(=O)O)c1 (stereo not given),–,inactive
CCCC(C)(COC(N)=O)COC(=O)NC(C)C (stereo not given),–,inactive
CC(O)CN1CCN(CC(=O)[O-])CCN(CC(=O)[O-])CCN(CC(=O)[O-])CC1.[Gd+3] (stereo not given),-0.766% [at 42.5 µM] (inactive),–
O=C(O)c1cc(I)cc(I)c1I,0.927% (inactive),–
Clc1ccc(Cl)c(Cl)c1,–,2.98 µM (active) and inactive
O=CC=O,-0.355% (inactive),–
CC(C)OC(=O)Cc1ccccc1,-26% (inactive),–
Nc1c(Br)cc(Br)c2c1C(=O)c1ccccc1C2=O,-6.18% [at 19 µM] (inactive),–
CCCCCCCCCCCC[N+](C)(C)CCOc1ccccc1,–,48.6 µM (active) and inactive
C#CC(O)(C=CCl)CC (stereo not given),-0.896% [at 42.5 µM] (inactive),–
Oc1cccc(Cl)c1,-0.758% (inactive),–
O=C(NC(=O)c1cc(F)c(F)cc1Cl)Nc1cc(F)ccc1N1CCC(C(=O)O)CC1,0.684% [at 42.5 µM] (inactive),–
CC(C)(C)NCC(O)c1ccccc1Cl (stereo not given),25.8% [at 42.5 µM] (inactive),–
NP(N)(=O)NC(=O)c1ccc(F)cc1,5.17% [at 42.5 µM] (inactive),–
O=C(Cc1ccccc1)c1ccccc1,-15% (inactive),–
C=C(Cl)Cl,4.8% (inactive),–
CCCCCCCCCCCCN=C(N)N,5.05% [at 3.27 µM] (inactive),–

Compound,activation,Potency
CC(C)(c1ccccc1)c1cc(-n2nc3ccccc3n2)c(O)c(C(C)(C)c2ccccc2)c1,-4.6% [at 42.5 µM] (inactive),–
C[N+]1(CCC(C(N)=O)(c2ccccc2)c2ccccc2)CCCCC1,1.33% [at 42.5 µM] (inactive),–
CCNC(=O)NC(=O)/C(C#N)=N/OC,3.53% (inactive),–
O=C1NC(=O)C(=O)C(=O)N1,-8.1% (inactive),–
O=P(OCC(Br)CBr)(OCC(Br)CBr)OCC(Br)CBr (stereo not given),-28.9% (inactive),–
CC1(C)CC(=O)CC(C)(C)N1[O],-1.4% (inactive),–
CCCC[N+]1(C)[C@@H]2CC(OC(=O)[C@H](CO)c3ccccc3)C[C@H]1[C@@H]1O[C@@H]12 (stereo not given in full),6.2% [at 42.5 µM] (inactive),–
CN(C)N,9.02% (inactive),–
CCOP(=O)(SC(C)CC)N1CCSC1=O (stereo not given),-2.07% (inactive),–
COc1cc(CC(C)N)c(OC)cc1Br (stereo not given),19.2% (inactive),–
CCOC(=O)NC(O)C(Cl)(Cl)Cl (stereo not given),-7.02% [at 42.5 µM] (inactive),–
NC(=S)c1c(Cl)cccc1Cl,8.52% (inactive),–
Clc1ccc2ccccc2c1,4.25% (inactive),–
C=C(C)C(=O)OCCCCOC(=O)C(=C)C,-10.5% (inactive),–
CN[C@@H](C)[C@H](O)c1ccccc1,12.1% [at 42.5 µM] (inactive),–
CCCC[P+](CC)(CCCC)CCCC (tested in a mixture with another compound),10.1% (inactive),–
COCc1cnc(C2=NC(C)(C(C)C)C(=O)N2)c(C(=O)O)c1 (stereo not given),-0.376% (inactive),–
CN1C(=O)CN=C(c2ccccc2)c2cc([N+](=O)[O-])ccc21,-5.78% [at 42.5 µM] (inactive),–
CC(C)C1(C)N=C(c2ncccc2C(=O)O)NC1=O (stereo not given),-0.301% (inactive),–
Cc1ncc(C[n+]2csc(CCO)c2C)c(N)n1,0.236% (inactive),–
